# A number with no mark means an inactive call.
# What was measured:
# Experiment in all cases: log2 ratio of Biotin-Ahx-Ub-VS probe labelling (fragment/DMSO); higher = less target engagement (more negative = stronger competition), active = hit call of the paper (q ≤ 0.05, log2 ratio ≤ -1)
# Settings in all cases: compound concentration: 200 uM; treatment time: 3 h
# USP19 = molecular target: T1, USP19 (UniProt O94966)
# T1 sequence (whole entry): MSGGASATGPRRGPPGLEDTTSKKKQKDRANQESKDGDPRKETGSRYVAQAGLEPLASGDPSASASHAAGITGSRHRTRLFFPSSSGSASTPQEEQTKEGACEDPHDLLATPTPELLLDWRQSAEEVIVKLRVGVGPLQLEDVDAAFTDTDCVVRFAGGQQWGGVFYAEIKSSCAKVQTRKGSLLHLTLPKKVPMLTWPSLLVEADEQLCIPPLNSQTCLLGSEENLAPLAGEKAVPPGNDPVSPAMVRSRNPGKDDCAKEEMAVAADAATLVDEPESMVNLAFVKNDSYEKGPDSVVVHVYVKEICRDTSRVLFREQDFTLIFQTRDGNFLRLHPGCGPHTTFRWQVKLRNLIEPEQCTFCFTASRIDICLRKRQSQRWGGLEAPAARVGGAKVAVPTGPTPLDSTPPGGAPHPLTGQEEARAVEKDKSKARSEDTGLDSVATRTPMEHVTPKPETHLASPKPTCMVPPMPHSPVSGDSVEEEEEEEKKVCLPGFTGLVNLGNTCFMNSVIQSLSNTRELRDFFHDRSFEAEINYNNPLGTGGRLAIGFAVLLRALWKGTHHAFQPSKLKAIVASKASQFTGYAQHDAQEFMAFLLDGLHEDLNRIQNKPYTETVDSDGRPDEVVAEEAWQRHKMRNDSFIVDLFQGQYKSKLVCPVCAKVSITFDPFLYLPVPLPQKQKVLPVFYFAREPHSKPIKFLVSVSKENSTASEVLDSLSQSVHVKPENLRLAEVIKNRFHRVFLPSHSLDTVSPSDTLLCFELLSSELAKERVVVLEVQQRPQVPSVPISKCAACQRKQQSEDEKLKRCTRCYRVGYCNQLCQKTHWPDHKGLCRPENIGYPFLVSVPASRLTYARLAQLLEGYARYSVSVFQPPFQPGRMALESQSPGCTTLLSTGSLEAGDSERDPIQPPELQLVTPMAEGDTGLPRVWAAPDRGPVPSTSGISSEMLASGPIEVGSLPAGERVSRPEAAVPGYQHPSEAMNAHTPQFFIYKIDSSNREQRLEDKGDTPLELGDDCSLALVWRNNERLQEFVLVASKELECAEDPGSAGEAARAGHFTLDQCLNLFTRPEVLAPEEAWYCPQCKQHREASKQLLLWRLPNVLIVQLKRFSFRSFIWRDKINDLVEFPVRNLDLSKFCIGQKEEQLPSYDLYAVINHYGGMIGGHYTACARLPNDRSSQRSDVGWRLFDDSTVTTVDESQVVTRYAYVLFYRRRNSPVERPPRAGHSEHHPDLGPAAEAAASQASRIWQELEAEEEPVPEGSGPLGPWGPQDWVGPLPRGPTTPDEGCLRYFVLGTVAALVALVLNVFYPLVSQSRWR
# How it was run: (§1)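 Average log2 ratios of fragment over vehicle were obtained by unpaired t-test from global-median-normalised Spectronaut label-free quantities. Proteins with ≥2 unique peptides were included. HEK293T lysate (495 µg per sample) was treated in triplicate with fragment at 200 µM or vehicle for 3 h, then with Biotin-Ahx-Ub-VS at 0.5 µM final for 1 h, and labelled DUBs were NeutrAvidin-enriched and run by diaPASEF LC-MS/MS.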
# USP24 = USP24 (UniProt Q9UPU5)
# How it was run: as §1
# USP25 = molecular target: T2, USP25 (UniProt Q9UHP3)
# T2 sequence (whole entry): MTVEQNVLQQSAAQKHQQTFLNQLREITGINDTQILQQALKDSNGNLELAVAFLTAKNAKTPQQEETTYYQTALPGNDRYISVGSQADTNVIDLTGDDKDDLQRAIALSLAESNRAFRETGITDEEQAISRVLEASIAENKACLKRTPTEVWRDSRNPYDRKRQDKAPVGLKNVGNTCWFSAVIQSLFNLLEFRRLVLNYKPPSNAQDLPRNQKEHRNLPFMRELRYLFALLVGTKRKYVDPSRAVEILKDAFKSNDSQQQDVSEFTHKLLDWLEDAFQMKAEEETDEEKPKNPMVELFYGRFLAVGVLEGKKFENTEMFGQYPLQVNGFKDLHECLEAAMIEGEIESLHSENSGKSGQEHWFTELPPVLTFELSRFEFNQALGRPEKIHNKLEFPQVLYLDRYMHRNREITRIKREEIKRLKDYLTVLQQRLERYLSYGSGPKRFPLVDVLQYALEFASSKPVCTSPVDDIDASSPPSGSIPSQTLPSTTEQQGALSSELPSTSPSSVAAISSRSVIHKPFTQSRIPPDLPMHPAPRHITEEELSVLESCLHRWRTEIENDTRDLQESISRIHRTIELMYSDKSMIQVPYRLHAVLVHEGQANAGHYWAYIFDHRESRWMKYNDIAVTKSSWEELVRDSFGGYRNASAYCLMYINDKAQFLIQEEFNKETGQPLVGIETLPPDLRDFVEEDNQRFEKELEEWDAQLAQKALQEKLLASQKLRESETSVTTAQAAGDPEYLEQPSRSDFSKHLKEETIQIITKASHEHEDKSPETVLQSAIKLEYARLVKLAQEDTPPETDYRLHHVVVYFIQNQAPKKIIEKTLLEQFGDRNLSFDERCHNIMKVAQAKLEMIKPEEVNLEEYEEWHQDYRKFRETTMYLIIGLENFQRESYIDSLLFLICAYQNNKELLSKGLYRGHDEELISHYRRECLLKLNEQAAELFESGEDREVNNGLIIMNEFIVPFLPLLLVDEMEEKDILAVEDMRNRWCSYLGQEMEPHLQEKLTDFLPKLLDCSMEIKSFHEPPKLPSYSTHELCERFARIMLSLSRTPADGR
# How it was run: as §1
# USP28 = molecular target: T3, USP28 (UniProt Q96RU2)
# T3 sequence (whole entry): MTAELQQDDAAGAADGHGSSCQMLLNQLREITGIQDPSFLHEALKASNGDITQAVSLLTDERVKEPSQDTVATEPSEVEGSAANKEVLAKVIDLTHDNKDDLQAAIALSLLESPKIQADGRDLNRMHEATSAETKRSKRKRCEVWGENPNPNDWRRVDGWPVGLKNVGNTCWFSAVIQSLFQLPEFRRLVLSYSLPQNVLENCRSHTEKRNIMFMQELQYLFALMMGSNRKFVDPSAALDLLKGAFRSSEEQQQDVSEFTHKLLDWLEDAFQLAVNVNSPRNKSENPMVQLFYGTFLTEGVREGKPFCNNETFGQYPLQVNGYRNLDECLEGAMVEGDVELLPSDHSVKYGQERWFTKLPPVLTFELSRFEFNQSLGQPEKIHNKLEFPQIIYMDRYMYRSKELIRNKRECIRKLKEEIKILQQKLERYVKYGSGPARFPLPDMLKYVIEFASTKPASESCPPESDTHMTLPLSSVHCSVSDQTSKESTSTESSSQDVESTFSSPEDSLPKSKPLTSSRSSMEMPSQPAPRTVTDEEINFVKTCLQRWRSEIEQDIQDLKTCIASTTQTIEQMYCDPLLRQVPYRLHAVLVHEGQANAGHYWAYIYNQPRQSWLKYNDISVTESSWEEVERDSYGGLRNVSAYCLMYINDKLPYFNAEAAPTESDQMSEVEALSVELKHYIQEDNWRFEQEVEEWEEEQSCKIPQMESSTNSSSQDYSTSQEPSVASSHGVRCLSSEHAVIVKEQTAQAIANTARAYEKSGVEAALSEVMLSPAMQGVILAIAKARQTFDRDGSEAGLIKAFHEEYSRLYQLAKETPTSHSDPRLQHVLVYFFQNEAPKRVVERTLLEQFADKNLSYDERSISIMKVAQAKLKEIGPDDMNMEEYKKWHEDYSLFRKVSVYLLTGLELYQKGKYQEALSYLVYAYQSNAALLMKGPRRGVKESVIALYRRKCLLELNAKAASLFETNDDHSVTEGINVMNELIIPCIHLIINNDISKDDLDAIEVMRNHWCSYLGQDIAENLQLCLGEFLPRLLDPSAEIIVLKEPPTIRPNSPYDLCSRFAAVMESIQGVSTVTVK
# How it was run: as §1
# Chain of USP24 (Q9UPU5 whole entry): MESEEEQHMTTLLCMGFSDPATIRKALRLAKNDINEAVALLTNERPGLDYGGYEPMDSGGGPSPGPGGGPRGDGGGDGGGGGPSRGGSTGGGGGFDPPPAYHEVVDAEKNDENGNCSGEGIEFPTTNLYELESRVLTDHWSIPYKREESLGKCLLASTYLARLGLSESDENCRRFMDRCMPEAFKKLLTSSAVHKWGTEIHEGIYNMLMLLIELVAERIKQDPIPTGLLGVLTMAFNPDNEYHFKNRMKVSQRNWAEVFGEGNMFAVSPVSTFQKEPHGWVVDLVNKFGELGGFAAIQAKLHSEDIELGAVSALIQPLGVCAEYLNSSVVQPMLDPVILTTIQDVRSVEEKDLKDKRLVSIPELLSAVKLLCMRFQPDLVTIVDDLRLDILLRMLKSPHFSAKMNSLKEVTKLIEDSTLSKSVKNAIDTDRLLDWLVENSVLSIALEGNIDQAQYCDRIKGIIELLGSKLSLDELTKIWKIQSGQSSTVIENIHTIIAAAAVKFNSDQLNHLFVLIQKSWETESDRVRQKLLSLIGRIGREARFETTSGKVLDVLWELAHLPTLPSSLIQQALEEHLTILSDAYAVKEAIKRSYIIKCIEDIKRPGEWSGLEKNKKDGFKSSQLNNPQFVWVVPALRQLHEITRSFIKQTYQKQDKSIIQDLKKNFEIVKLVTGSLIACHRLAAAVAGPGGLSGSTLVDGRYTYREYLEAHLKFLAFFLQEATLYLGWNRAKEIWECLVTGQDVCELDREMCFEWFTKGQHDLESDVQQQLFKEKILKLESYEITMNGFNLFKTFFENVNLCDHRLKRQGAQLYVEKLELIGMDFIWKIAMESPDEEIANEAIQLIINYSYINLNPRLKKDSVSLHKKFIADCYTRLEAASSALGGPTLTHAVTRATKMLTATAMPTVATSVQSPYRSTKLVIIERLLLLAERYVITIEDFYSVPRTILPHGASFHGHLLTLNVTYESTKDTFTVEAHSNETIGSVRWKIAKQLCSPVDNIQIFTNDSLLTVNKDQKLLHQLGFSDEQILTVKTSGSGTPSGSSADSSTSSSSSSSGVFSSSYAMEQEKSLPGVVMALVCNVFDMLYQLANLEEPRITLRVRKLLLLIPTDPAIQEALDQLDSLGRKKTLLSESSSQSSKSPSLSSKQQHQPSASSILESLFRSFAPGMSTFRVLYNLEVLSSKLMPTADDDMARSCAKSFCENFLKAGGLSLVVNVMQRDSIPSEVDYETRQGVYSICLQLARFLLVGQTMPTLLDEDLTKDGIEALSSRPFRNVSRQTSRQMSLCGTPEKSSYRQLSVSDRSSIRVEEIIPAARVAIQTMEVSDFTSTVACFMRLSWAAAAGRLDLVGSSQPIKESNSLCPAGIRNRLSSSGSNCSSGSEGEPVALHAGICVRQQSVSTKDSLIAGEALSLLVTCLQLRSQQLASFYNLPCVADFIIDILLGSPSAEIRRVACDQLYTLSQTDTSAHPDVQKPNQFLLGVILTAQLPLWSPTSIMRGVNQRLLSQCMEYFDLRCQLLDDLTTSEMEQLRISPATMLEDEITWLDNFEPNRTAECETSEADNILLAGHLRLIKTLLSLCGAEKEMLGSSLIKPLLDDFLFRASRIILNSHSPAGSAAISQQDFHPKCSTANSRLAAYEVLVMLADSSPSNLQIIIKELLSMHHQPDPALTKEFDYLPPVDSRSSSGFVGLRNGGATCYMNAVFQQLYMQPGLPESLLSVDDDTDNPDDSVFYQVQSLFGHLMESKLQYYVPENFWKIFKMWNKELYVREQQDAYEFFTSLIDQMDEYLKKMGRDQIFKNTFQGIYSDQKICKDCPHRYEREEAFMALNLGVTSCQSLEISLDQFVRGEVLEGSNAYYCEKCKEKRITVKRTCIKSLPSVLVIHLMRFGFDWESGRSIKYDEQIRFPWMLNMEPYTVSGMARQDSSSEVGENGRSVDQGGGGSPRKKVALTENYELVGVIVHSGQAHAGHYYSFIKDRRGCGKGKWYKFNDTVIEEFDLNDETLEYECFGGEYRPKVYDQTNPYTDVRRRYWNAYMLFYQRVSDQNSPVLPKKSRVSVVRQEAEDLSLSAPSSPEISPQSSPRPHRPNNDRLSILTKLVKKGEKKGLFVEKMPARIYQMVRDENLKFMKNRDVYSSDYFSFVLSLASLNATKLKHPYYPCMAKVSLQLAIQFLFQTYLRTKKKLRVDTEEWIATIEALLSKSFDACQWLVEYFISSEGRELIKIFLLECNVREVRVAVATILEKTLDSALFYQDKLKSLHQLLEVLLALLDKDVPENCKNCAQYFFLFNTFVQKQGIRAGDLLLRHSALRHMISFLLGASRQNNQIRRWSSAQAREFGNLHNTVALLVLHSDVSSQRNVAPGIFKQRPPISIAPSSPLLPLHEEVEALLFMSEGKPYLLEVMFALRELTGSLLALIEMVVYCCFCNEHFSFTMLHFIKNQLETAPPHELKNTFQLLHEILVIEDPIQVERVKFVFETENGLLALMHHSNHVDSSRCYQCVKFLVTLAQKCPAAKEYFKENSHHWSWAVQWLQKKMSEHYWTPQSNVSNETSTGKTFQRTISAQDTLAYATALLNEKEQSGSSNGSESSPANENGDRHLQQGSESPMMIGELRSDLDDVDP
structure (smiles),measurement,setting,value
Cc1c(C#N)c(NC(=O)CCl)n(Cc2ccco2)c1C,log2 ratio of Biotin-Ahx-Ub-VS probe labelling,USP19,-0.239
same,log2 ratio of Biotin-Ahx-Ub-VS probe labelling,USP24,-0.837
same,log2 ratio of Biotin-Ahx-Ub-VS probe labelling,USP25,-1.24 (active)
same,log2 ratio of Biotin-Ahx-Ub-VS probe labelling,USP28,-1.76 (active)

# Source: the supplement of paper PMC11732987, “Enantioselective OTUD7B fragment discovery through chemoproteomics screening and high-throughput optimisation” (Communications Chemistry, 2025)
